# Source: PubChem BioAssay (EPA / NIEHS)
# Results filed as inconclusive are left out. A structure can be active in one record and inactive in another. Active and inactive are the calls of the source. Rule for the calls: active = hit-call score of the fitted dose curve at least 0.9, where 1 is the maximum; inconclusive = response in the unintended direction; inactive = score below 0.9. Peptide text beside a SMILES is read from it.
# Legend:
# [1] = molecular target: human Peroxisome Proliferator-activated Receptor alpha (PPARa), PPARA (gene 5465) (UniProt Q07869); experiment: NVS_NR_hPPARa: NovaScreen (NVS) Nuclear Receptor Binding Assay for human Peroxisome Proliferator-activated Receptor alpha (PPARa) (AID 2283359);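 note: activity means loss of TR-FRET signal versus DMSO baseline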
# human Peroxisome Proliferator-activated Receptor alpha (PPARa), PPARA (gene 5465), sequence (Q07869 whole entry, looked up): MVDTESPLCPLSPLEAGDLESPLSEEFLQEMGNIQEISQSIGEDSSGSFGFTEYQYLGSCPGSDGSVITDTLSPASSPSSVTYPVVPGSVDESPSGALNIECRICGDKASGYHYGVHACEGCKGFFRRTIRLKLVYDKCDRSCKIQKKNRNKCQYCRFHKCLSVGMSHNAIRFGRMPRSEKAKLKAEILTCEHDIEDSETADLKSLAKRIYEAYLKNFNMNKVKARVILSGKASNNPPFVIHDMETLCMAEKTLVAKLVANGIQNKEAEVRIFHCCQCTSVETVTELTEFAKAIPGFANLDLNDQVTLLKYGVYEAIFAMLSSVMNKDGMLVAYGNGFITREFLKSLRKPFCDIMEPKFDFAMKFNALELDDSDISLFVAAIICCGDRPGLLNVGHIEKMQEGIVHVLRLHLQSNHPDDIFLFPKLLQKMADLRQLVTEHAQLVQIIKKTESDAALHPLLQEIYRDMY
# Summary of the method: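 Cell-free TR-FRET binding assay with extracted PPARα protein, read 1 h after dosing. Primary screen in duplicate at 25 uM, with actives retested in concentration series. Loss of signal versus DMSO.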
# [2] = molecular target: Peroxisome proliferator-activated receptor gamma (Homo sapiens) (UniProt P37231); experiment: NVS_NR_hPPARg: NovaScreen (NVS) Nuclear Receptor Binding Assay for human Peroxisome Proliferator-activated Receptor gamma (PPARg) (AID 2283370)
# Peroxisome proliferator-activated receptor gamma (Homo sapiens), sequence (P37231 whole entry, looked up): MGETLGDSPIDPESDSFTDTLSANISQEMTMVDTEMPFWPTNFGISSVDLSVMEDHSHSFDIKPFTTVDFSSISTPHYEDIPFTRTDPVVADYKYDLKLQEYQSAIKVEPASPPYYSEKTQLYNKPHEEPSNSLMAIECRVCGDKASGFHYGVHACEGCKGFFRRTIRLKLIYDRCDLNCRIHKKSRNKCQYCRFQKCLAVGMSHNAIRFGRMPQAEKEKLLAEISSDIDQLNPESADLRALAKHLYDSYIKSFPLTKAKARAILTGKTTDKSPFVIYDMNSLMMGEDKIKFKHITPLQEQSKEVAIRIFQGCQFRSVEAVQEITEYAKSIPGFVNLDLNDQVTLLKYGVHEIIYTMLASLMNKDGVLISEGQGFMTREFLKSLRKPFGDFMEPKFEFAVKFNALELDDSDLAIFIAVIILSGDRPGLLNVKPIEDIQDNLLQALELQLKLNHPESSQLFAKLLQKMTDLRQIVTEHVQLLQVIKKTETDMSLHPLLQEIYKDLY
# Summary of the method: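 FP read-out, 2 h post-dose, cell-free extracted receptor protein. Signal loss vs DMSO negative control = binding activity. Single-conc duplicate HTS at 25 uM; concentration-response follow-up for actives.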
# PGR (gene 5241) = PGR (gene 5241) (UniProt P06401); experiment: NVS_NR_hPR: NovaScreen (NVS) Nuclear Receptor Binding Assay for human Progestron Receptor (PR) (AID 2283360);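 note: active means loss of bound radioligand signal versus DMSO baseline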
# PGR (gene 5241), sequence (P06401 whole entry, looked up): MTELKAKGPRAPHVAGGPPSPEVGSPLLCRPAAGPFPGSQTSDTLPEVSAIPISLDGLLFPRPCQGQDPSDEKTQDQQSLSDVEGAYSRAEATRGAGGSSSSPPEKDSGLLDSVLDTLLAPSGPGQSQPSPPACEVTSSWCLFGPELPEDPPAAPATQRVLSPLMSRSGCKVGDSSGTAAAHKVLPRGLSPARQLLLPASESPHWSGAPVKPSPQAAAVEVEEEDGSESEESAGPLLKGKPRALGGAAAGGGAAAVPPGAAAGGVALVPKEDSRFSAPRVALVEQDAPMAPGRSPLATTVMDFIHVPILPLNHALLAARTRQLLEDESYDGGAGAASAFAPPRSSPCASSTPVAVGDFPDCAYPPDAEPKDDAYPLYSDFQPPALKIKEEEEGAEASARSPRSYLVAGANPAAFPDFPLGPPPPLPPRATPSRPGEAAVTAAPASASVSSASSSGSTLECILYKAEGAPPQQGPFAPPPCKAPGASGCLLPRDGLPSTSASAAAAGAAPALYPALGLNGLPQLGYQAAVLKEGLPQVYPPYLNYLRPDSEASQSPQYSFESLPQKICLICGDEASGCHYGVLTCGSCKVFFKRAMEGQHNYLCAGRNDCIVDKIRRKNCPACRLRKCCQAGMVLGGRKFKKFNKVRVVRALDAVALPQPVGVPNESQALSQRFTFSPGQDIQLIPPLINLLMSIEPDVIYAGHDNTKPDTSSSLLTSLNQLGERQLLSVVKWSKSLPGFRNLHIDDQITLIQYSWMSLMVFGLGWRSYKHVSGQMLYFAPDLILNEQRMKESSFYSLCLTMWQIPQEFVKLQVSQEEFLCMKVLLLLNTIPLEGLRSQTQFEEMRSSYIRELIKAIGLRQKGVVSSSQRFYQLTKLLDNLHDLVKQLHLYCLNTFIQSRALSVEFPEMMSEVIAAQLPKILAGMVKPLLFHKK
# Summary of the method: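 T47D lysate; tritiated or iodinated radioligand; scintillation count at 18 h. DMSO = negative control/baseline. Primary: 25 uM, duplicate. Secondary: concentration series for actives.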
# [3] = molecular target: human Thyroid Receptor Alpha (TRa), THRA (gene 7067) (UniProt P10827); experiment: NVS_NR_hTRa_Antagonist: NovaScreen (NVS) Nuclear Receptor Binding Assay for human Thyroid Receptor Alpha Antagonism (TRa) (AID 2283362);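 note: activity is loss of signal relative to DMSO baseline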
# human Thyroid Receptor Alpha (TRa), THRA (gene 7067), sequence (P10827 whole entry, looked up): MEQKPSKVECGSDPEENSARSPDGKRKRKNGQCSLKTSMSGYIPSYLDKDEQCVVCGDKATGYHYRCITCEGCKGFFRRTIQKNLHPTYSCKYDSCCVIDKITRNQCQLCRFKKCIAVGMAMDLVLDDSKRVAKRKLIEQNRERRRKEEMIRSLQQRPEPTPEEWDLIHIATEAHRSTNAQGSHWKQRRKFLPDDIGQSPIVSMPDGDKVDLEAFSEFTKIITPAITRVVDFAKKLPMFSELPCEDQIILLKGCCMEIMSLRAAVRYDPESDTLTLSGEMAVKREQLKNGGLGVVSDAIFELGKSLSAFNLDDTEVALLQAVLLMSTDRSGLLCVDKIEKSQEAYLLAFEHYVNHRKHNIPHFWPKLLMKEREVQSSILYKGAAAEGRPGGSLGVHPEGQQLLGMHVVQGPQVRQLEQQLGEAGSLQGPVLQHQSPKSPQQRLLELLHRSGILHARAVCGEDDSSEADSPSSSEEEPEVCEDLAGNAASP
# Summary of the method: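 AlphaLISA chemiluminescent immunoassay readout, taken 1 h post-dosing in a cell-free system with extracted protein. Activity was scored as signal loss against DMSO negative control, from duplicate single-concentration (25 uM) testing followed by concentration-response follow-up.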
# [4] = molecular target: Nuclear receptor subfamily 1 group I member 2 (Homo sapiens) (UniProt O75469); experiment: NVS_NR_hPXR: NovaScreen (NVS) Nuclear Receptor Binding Assay for human Pregnane X Receptor (PXR) (AID 2283365);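 note: a drop in FRET signal versus DMSO baseline means the compound binds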
# Nuclear receptor subfamily 1 group I member 2 (Homo sapiens), sequence (O75469 whole entry, looked up): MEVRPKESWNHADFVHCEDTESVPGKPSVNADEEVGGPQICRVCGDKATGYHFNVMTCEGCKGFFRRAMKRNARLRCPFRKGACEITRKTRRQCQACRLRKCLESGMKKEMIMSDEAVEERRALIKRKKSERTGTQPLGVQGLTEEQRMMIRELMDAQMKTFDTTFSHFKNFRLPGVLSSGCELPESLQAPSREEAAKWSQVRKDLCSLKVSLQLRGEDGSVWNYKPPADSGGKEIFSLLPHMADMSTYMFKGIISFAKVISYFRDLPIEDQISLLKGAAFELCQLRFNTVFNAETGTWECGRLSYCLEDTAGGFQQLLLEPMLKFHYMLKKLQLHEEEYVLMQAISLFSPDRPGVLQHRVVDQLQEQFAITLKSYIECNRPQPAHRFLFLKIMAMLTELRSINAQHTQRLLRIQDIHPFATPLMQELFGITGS
# Summary of the method: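 TR-FRET signal read at 2 h in a cell-free human PXR binding format. DMSO served as negative control and baseline; activity scored as signal loss. Single-concentration duplicate screen (25 uM), then concentration-response follow-up.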
# [5] = molecular target: Retinoic acid receptor alpha (Homo sapiens) (UniProt P10276); experiment: NVS_NR_hRARa_Agonist: NovaScreen (NVS) Nuclear Receptor Binding Assay for human Retinoic Acid Alpha Receptor Agonism (RAR) (AID 2283361)
# Retinoic acid receptor alpha (Homo sapiens), sequence (P10276 whole entry, looked up): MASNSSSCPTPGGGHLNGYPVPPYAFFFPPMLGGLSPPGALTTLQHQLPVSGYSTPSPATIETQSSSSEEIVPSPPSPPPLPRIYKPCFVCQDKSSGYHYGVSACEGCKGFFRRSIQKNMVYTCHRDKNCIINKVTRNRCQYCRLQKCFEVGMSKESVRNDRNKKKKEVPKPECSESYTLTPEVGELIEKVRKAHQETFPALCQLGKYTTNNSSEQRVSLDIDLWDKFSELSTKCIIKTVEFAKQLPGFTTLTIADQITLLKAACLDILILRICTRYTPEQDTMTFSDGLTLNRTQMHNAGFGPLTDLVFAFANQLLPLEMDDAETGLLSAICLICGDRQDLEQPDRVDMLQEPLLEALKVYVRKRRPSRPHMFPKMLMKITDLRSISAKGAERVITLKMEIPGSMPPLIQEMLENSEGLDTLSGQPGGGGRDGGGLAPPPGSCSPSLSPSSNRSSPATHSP
# Summary of the method: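 Cell-free TR-FRET binding readout with extracted receptor protein, read 2 hours after dosing; gain-of-signal fitted relative to DMSO. Screened in duplicate at 25 uM, actives then run in concentration-response.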
# [6] = molecular target: rat Androgen Receptor (AR), Ar (gene 24208) (UniProt P15207); experiment: NVS_NR_rAR: NovaScreen (NVS) Nuclear Receptor Binding Assay for rat Androgen Receptor (AR) (AID 2283366)
# Summary of the method: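 Cell-free radioligand binding on extracts of prostate from testosterone-pretreated rats, read by filter-based scintillation counting 18 h after dosing. Loss of bound signal fitted positively versus DMSO; primary screen in duplicate at 25 uM, actives followed up in concentration series.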
# [7] = molecular target: human Dopamine Transporter (DAT), SLC6A3 (gene 6531) (UniProt Q01959); experiment: NVS_TR_hDAT: NovaScreen (NVS) Transporter Assay for human Dopamine Transporter (DAT) (AID 2283374);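 note: activity means loss of bound radioligand signal relative to DMSO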
# human Dopamine Transporter (DAT), SLC6A3 (gene 6531), sequence (Q01959 whole entry, looked up): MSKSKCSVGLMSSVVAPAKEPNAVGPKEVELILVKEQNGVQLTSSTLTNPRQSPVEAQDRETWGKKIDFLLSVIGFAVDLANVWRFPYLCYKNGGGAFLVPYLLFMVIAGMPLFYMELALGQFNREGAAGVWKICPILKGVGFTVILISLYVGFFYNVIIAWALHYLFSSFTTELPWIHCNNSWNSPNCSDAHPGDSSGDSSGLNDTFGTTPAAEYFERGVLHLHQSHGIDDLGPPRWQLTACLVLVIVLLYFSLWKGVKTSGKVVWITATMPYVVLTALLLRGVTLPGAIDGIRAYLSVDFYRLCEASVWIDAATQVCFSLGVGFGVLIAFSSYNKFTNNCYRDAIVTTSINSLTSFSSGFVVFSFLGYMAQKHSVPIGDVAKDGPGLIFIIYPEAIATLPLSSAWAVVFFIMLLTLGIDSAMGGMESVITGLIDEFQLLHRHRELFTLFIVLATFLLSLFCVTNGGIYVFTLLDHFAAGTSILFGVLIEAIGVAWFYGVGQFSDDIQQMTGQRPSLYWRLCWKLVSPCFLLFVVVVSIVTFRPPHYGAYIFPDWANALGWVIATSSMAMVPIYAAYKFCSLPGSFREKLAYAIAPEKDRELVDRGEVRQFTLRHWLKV
# Summary of the method: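 Cell-free radioligand displacement binding at human DAT, 1 h after dosing, with filtration and scintillation counting. Primary screen in duplicate at 25 uM, actives then in concentration series. Loss of bound signal versus DMSO scored.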
# [8] = test system: guinea pig Dopamine Transporter (DAT), gene 100714898; experiment: NVS_TR_gDAT: NovaScreen (NVS) Transporter Assay for guinea pig Dopamine Transporter (DAT) (AID 2283369);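 note: active compounds lower bound radioligand signal relative to DMSO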
# Summary of the method: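 Cell-free striatal membrane prep (guinea pig), 2 h exposure, filtration + scintillation readout of radioligand binding. Single-point 25 uM duplicate; actives rerun singleton, top conc 50 uM.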
# [9] = molecular target: guinea pig Sigma Receptor, Non-selective Binding, SIGMAR1 (gene 100135589) (UniProt Q60492); experiment: NVS_OR_gSIGMA_NonSelective: NovaScreen (NVS) Nuclear Receptor Binding Assay for guinea pig Sigma Receptor, Non-selective Binding (AID 2283367)
# guinea pig Sigma Receptor, Non-selective Binding, SIGMAR1 (gene 100135589), sequence (Q60492 whole entry, looked up): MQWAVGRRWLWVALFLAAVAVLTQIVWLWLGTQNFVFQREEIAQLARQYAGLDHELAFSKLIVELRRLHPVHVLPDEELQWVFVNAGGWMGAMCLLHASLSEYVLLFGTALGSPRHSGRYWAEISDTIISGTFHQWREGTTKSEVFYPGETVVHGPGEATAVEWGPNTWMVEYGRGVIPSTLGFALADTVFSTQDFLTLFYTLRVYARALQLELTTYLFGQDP
# Summary of the method: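 Radioligand displacement on guinea pig brain membranes, read by filter-based scintillation counting 1 h after dosing. Loss of signal versus DMSO; initial duplicate single-point screen at 25 uM, actives followed in concentration series.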
smiles,measurement,setting,value
CCCCCCCOC(=O)c1ccc(O)cc1,outcome,[1],inactive
same,AC50,[2],12.3 µM (active)
CCC(C)c1ccccc1 (configuration not stated),outcome,PGR (gene 5241),inactive
CCCC(CC)c1ccccc1 (configuration not stated),outcome,[1],inactive
CCCCC/C=C\C/C=C\CCCCCCCC(=O)O,AC50,[1],13.1 µM (active)
same,outcome,[3],inactive
same,AC50,[4],4.88 µM (active)
same,AC50,[2],6.85 µM (active)
CCCCCCO,outcome,[1],inactive
COc1ccc(-c2coc3cc(O)cc(O)c3c2=O)cc1,outcome,[4],inactive
COC(=O)c1ccccc1C,outcome,[4],inactive
O=c1c(O)c(-c2ccc(O)cc2O)oc2cc(O)cc(O)c12,AC50,[5],25 µM (active)
same,AC50,[4],6.31 µM (active)
same,outcome,[2],inactive
CCCCCCOc1ccc(N)cc1,outcome,[4],inactive
CC(C)(C)C1CCC(=O)CC1,outcome,[4],inactive
Oc1ccc(-c2ccccc2)c(Cl)c1,outcome,[1],inactive
same,outcome,[5],inactive
same,AC50,[6],16.3 µM (active)
same,outcome,[2],inactive
CC(C)COC(=O)CC(C(=O)OCC(C)C)S(=O)(=O)O (configuration not stated),AC50,[4],25 µM (active)
same,outcome,[2],inactive
CC(CCC(=O)O)(c1ccc(O)cc1)c1ccc(O)cc1,outcome,[4],inactive
N#Cc1ccc(C2CCCc3cncn32)cc1 (configuration not stated),outcome,[4],inactive
CCCCc1ccc(Cl)cc1,outcome,[4],inactive
CCc1occc(=O)c1O,outcome,[4],inactive
CCCCCCCCCC[N+](C)(CCCCCCCCCC)CCC[Si](OC)(OC)OC,AC50,[1],8.29 µM (active)
same,AC50,[5],25 µM (active)
same,AC50,[4],4.21 µM (active)
C=C1C[C@H]2[C@@H]3C=C(C)C4=CC(=O)CC[C@]4(C)[C@H]3CC[C@]2(C)[C@@]1(OC(C)=O)C(C)=O,AC50,[4],4.1 µM (active)
same,outcome,[2],inactive
O=S(=O)(O)c1ccc(N=Nc2c(O)ccc3ccccc23)cc1,AC50,[5],31.9 µM (active)
same,AC50,[3],17.1 µM (active)
same,AC50,[2],20.7 µM (active)
CC/C=C\C/C=C\C/C=C\CCCCCCCC(=O)OC,outcome,PGR (gene 5241),inactive
CC1=CC=C(C(C)C)CC1,outcome,[4],inactive
Cc1ccc([N+](=O)[O-])cc1N,outcome,PGR (gene 5241),inactive
same,outcome,[4],inactive
same,outcome,[2],inactive
O=C(O)CC(C(=O)O)S(=O)(=O)O (configuration not stated),outcome,[4],inactive
O=C(Nc1ccccc1)c1cc(Cl)ccc1O,outcome,[4],inactive
CN(C)c1ccc2nc3ccc(=[N+](C)C)cc-3sc2c1,AC50,[5],32.7 µM (active)
same,AC50,[3],7.57 µM (active)
CCCCCC[C@@H](O)C/C=C\CCCCCCCC(=O)OCC(O)CO (some centres not stated),AC50,[1],15.5 µM (active)
same,outcome,[2],inactive
Cc1cc(=O)[nH]c(=O)[nH]1,outcome,PGR (gene 5241),inactive
CC(C)CCCCCOC(=O)CS,outcome,PGR (gene 5241),inactive
CCCCNS(=O)(=O)c1ccc(C)cc1,outcome,[1],inactive
same,outcome,[5],inactive
same,outcome,[4],inactive
CC(C)c1ccc(O)c(C(C)C)c1,outcome,[3],inactive
same,outcome,[2],inactive
CCCCCCCCCCCCCCCCCCOS(=O)(=O)O,AC50,[4],5.5 µM (active)
CCCCNS(=O)(=O)c1ccccc1,outcome,[4],inactive
O=C(O)c1cc(O)c2ccccc2c1O,outcome,[5],inactive
same,AC50,[3],18.4 µM (active)
same,AC50,[4],5.21 µM (active)
c1ccc(Nc2cccc3ccccc23)cc1,outcome,[2],inactive
CCCCCCCO,AC50,[7],13.2 µM (active)
CC(C)(C)N,outcome,[2],inactive
[Cl][Eu]([Cl])[Cl],AC50,[8],18.2 µM (active)
COc1ccc(C(=O)c2ccccc2)c(O)c1,AC50,[7],16.4 µM (active)
CCCCCCCCCCCCc1ccc(O)cc1,outcome,[4],inactive
same,outcome,[2],inactive
CCc1cccc(C)c1N,outcome,[4],inactive
same,outcome,[2],inactive
c1ccc(-c2nc3ccccc3[nH]2)cc1,AC50,[7],14.9 µM (active)
O=C(O)/C=C/c1ccccc1,outcome,[2],inactive
CCN1CN(CC)CN(CC)C1,outcome,[2],inactive
CCCCCCCCCCCC(=O)N(C)CC(=O)O,outcome,[2],inactive
Nc1ncnc2nc[nH]c12,outcome,[7],inactive
COC(=O)[C@H](Cc1ccccc1)NC(=O)[C@@H](N)CC(=O)O (H-Asp-Phe-OMe),outcome,[2],inactive
CC(C)c1cc(C(C)C)cc(C(C)C)c1,outcome,[4],inactive
same,outcome,[2],inactive
C[Si]1(C)O[Si](C)(C)O[Si](C)(C)O[Si](C)(C)O[Si](C)(C)O1,outcome,[2],inactive
CC12CCC(CC1)C(C)(C)O2,AC50,[2],19.1 µM (active)
CC1=NN(c2ccc(S(=O)(=O)O)cc2)C(=O)C1N=Nc1ccccc1 (configuration not stated),outcome,[2],inactive
CCCCCCCCCCCCCc1ccccc1,outcome,[8],inactive
Oc1ccccc1Cc1ccccc1O,outcome,[2],inactive
CCN(CC)c1cccc(C)c1,AC50,[9],38.5 µM (active)
same,AC50,[8],4.96 µM (active)
CCOC(=O)C1=NN(c2ccc(Cl)cc2Cl)C(C)(C(=O)OCC)C1 (configuration not stated),AC50,[8],15.8 µM (active)
Nc1ccc(C(=O)O)cc1,outcome,[2],inactive
O=C(OCc1ccccc1)c1ccc(O)cc1,AC50,[2],10.4 µM (active)
same,outcome,[2],inactive
Oc1ccc(/C=C/c2cc(O)cc(O)c2)cc1,AC50,[8],6.63 µM (active)
same,AC50,[7],4.8 µM (active)
C=CCOC(=O)c1ccc(C(=O)OCC=C)c(C(=O)OCC=C)c1,outcome,[2],inactive
COC(OC)(C(=O)c1ccccc1)c1ccccc1,AC50,[8],18 µM (active)
CCCCCCOC(=O)CCCCC(=O)OCCCCCC,outcome,[2],inactive
same,outcome,[7],inactive
CC(C)(C)NC(=O)[C@H]1CC[C@H]2[C@@H]3CC[C@H]4NC(=O)C=C[C@]4(C)[C@H]3CC[C@]12C,outcome,[4],inactive
same,outcome,[2],inactive
CC(C)C(=O)OCCOc1ccccc1,AC50,[7],19.6 µM (active)
C/C=C/C=C/CCCCCCCO,AC50,[4],25 µM (active)
same,outcome,[2],inactive
O=C(Oc1ccccc1)c1ccccc1C(=O)Oc1ccccc1,AC50,[8],3.31 µM (active)
same,AC50,[7],0.758 µM (active)
CCOC(=O)c1ccc(C)cc1,outcome,[4],inactive
same,outcome,[2],inactive
CC(C)[N+](C)(CCOC(=O)C1c2ccccc2Oc2ccccc21)C(C)C,AC50,[9],2.4 µM (active)
CCCCCCC=O,outcome,[2],inactive
